# Source: PubChem BioAssay (NCI)
# About 83,000 compounds went through this panel and 20% of them were active in at least one assay; those are over-represented in the sample as a whole.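 Assay: single dose, 48 h. Readout: percent growth (0 = no net growth; negative = cell death). Active: <10.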 A number with no mark means an inactive call. Active and inactive are the calls of the source.
# System: HL-60(TB) leukemia
# Test: NCI-60 one-dose screen, 48 h (100 = growth as untreated, 0 = no growth, -100 = all killed)
# Settings: 10 µM unless noted
row,SMILES,growth
1,O=C(O)c1ccc(-c2nn(-c3ccc(C(=O)O)cc3)cc2CNc2ccc(Br)cc2)cc1,107%
2,CCNCc1ccc(O)c2ncccc12,13.1%
3,COc1ccc2oc(=O)cc(Cn3cc(Cn4cnc5c4c(=O)n(C)c(=O)n5C)nn3)c2c1,107%
4,OCCS,98.4%
5,COc1cccc(C2C3=C(COC3=O)N(CCO)c3cc4c(cc32)CCC4)c1 (stereo not given),-0.364% (active)
6,CCCCC[C@H]1CC=C2C(=O)C(Cl)=C[C@@H]2CC=CCCCC(=O)O[C@@H](CCCCC)CC=C2C(=O)C(Cl)=C[C@@H]2CC=CCCCC(=O)O[C@@H](CCCCC)CC=C2C(=O)C(Cl)=C[C@@H]2CC=CCCCC(=O)O1,8.31% [8 µM] (active)
7,CC(=O)N1N=C(c2cccc(Nc3ccncc3)c2)CC1c1ccc2c(c1)OCO2 (stereo not given),90.3%
8,CC(C)(C)c1[nH]nc2c1C(c1cc3ccccc3[nH]c1=O)Nc1cc(C(=O)Nc3ccc(Cl)cc3)ccc1N2 (stereo not given),55.9%
9,Clc1ccc(Sc2nc(NC3CC3)nc(Sc3ccc(Cl)cc3)n2)cc1,60.9%
10,CC1(C)C(=O)/C(=C\c2ccccn2)C[C@]2(C)[C@H]3CC[C@@H]4[C@@H](C(=O)/C=C/c5ccccn5)CC[C@@]4(C)[C@]3(C)CC[C@@H]12,-14.4% (active)
11,CC1=NN(c2nc(-c3ccc(Cl)cc3)c(C#N)c(N3CCOCC3)n2)C(=O)C1,81.8%
12,O=c1oc2ccc(I)cc2c(=O)n1-c1ccc(Cl)cc1F,-47.1% (active)
13,O=C1C(Cl)=C(NCCCN(CCCNC2=C(Cl)C(=O)c3ccccc3C2=O)C2=C(Cl)C(=O)c3ccccc3C2=O)C(=O)c2ccccc21,37.6%
14,C=C(Cl)COC(=O)C(C)(C)O,103%
15,COc1ccc(/C=C2\COc3ccc(O)c(O)c3C2=O)c(OC)c1OC,-28.8% (active)
16,O=S1(=O)OC(c2ccc(O)c(Cl)c2)(c2ccc(O)c(Cl)c2)c2ccccc21,109%
17,NC(N)=NC(N)=NCCCc1ccccc1,55.7% [100 µM]
18,O=C(NNC(=S)Nc1ccccc1)c1ccncc1,117%
19,CN(C)c1ccc(/C=C/C(=O)c2ccc(NC(N)=O)cc2)cc1,87.3%
20,CC(C)C1CCCCC1O (stereo not given),193%

row,SMILES,growth
1,CCOC(=O)C#Cc1c(C(=O)OCC)nnn1[C@@H]1O[C@H](COC(C)=O)[C@@H](OC(C)=O)[C@H]1OC(C)=O,74%
2,CN(C)CCNC(=O)c1cccn2c(=O)c3cc4ccccc4cc3nc12,-38.5% (active)
3,Cn1cc(-c2ncnc3ccc(-c4cnc(Cl)c(NS(C)(=O)=O)c4)cc23)c2ccccc21,17.9%
4,O=C(NC1CCN(Cc2ccccc2)CC1)c1cc(C(=O)NC2CCN(Cc3ccccc3)CC2)cc(C(=O)NC2CCN(Cc3ccccc3)CC2)c1,64.3%
5,Nc1nc(Cl)nc2c1ncn2C1O[C@H](CO)[C@@H](O)[C@@H]1F (stereo not given in full),-34.8% (active)
6,Cc1cc2nc3c4cc([N+](=O)[O-])cc([N+](=O)[O-])c4n(CCN(C)C)c3nc2cc1C,98.2%
7,CN1/C(=C\C=C\C2=[N+](C)c3ccccc3C2(C)C)C(C)(C)c2ccccc21,-22.5% (active)
8,CCOC(=O)CC(=O)c1c(C)cc(C)cc1C,90.8%
9,CCOC(=O)c1c(C)nc2ccccc2c1/C=C/c1ccccc1,81.8%
10,O=C1/C(=C\C(Cl)=C/c2ccc([N+](=O)[O-])cc2)SC(=S)N1CCc1ccc(O)cc1,2.21% (active)
11,O=C(O)/C=C/C(=O)NCc1ccccc1,105%
12,O=C1NC(=O)/C(=C\c2ccco2)S1,74.2%
13,COc1ccc2cc(-c3ccc(C(=O)NN)c(C)n3)ccc2c1,104%
14,CCOC(=O)N1C/C(=C/c2ccc(Cl)cc2)C(=O)/C(=C/c2ccc(Cl)cc2)C1,61.5%
15,CCOC(OCC)c1cnc2nc(NC(C)=O)[nH]c(=O)c2n1,123%
16,COc1cc(/C=C2\CCCC3=C2NC(C)=NC3c2cc(OC)c(OC)c(OC)c2)cc(OC)c1OC (stereo not given),-4.1% (active)
17,Cn1ccnc1C(=O)/C=C/c1ccc(C(=O)Nc2ccc(S(F)(F)(F)(F)F)cc2)cc1,-30.1% (active)
18,O=[N+]([O-])c1cc(-c2ccccc2)c(O)c([N+](=O)[O-])c1,57.1%
19,COc1cccc(-c2nc3sccn3c2-c2ccnc(NCCNS(=O)(=O)c3ccc(C(F)(F)F)cc3)c2)c1,14.9%
20,CCc1c(Nc2ccccc2C)nc(N)[nH]c1=O,88.9%
